The test is described as follows: NCI Yeast Anticancer Drug Screen. Data for the wt1 strain (AID 149).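 Further: 0% = growth of vehicle-treated wt1 cultures.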 As to conditions: S. cerevisiae wt1 strain (SPY 50644) growth inhibition, stronger effect = higher value. On the procedure:
Growth inhibition of yeast strains with defined genetic alterations is measured as a screen for potential anti-cancer activity. Selected strains with alterations in DNA damage repair or cell cycle control were exposed to compounds and growth inhibition was measured relative to vehicle treated controls. The strain used in this assay is wt1

Where “and” joins values, the source holds several entries; their conditions need not be identical. Equal entries are not always repeated. About 79,000 compounds went through this panel and 15% of them were active in at least one assay; those are over-represented in the sample as a whole. Unmarked numbers belong to inactive results. Calls of active or inactive are those of the source. No stated cut-off is given here; in the data, active means growth inhibition above about 70%; inactive means the rest.

`O=S(=O)(O)/C(=C\c1ccccc1)c1ccccc1` (tested in a mixture with another compound): the growth inhibition is, setting by setting: (at 1.2 µM) 1%; (at 3.7 µM) 0%; (at 11.0 µM) 1%; (at 33.0 µM) 0%; (at 100.0 µM) -1%.
Take `N#Cc1cc(N(CCCl)CCCl)c([N+](=O)[O-])cc1[N+](=O)[O-]`: the growth inhibition was -6% (at 1.2 µM); 4% (at 3.7 µM); -7% (at 11.0 µM); 2% (at 33.0 µM); 58% (at 100.0 µM).
The like results for `CN(C)CCC(C(=O)C(Br)Br)(c1ccccc1)c1ccccc1` were, in that order, -2%, -1%, 26%, 98% (active) and 99% (active).
As for `COc1ccc([N+]2=NC(c3ccc([N+](=O)[O-])cc3)=NN(c3ccccc3)C2)cc1`, the growth inhibition runs as follows: (at 1.2 µM) 1%; (at 3.7 µM) 0%; (at 11.0 µM) -3% and -5%; (at 33.0 µM) 1% and -2%; (at 100.0 µM) 94% (active) and 89% (active).
Turning to `COC(=O)C1=C(C(=O)OC)SC2(S1)C(C(=O)OC)=C(C(=O)OC)Sc1c2ssc1=O`, the growth inhibition runs as follows: (at 1.2 µM) 27%; (at 3.7 µM) 26%; (at 11.0 µM) 66%; (at 33.0 µM) 99% (active); (at 100.0 µM) 94% (active).
`O=[N+]([O-])c1ccc(-n2nc3ccc4c(no[n+]4[O-])c3[n+]2[O-])c([N+](=O)[O-])c1`: the growth inhibition reads like this: (at 1.2 µM) -2%; (at 3.7 µM) -2%; (at 11.0 µM) -2%; (at 33.0 µM) 0%; (at 100.0 µM) 3%.
Turning to `O=C(NNC(=O)OCC(Cl)(Cl)Cl)OCC(Cl)(Cl)Cl`, the growth inhibition runs as follows: (at 1.2 µM) -1%; (at 3.7 µM) -2%; (at 11.0 µM) -3%; (at 33.0 µM) -3%; (at 100.0 µM) 11%.
For `CCN(CC)CCBr`, the growth inhibition is, setting by setting: (at 1.2 µM) -1%; (at 3.7 µM) 1%; (at 11.0 µM) -6%; (at 33.0 µM) -4%; (at 100.0 µM) -8%.

The values above are taken from PubChem BioAssay (NCI).
